Source: PubChem BioAssay
Active and inactive are the calls of the source.

Legend:
[1] = target: Albumin (Bos taurus) (UniProt P02769); assay: compounds binding labelled BSA control protein – biochemical, small-molecule microarray, Alexa647 label, 635/667 nm fluorescence, artefact control for SMM control protein annotation, profiling panel (AID 1118); conditions: BSA-A647 binding, fluorescence 635 nm, higher = more signal;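 note: score merges 667 nm emission intensity and signal-to-noise per printed compound spot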
Chain of Albumin (Bos taurus) (P02769 whole entry, looked up): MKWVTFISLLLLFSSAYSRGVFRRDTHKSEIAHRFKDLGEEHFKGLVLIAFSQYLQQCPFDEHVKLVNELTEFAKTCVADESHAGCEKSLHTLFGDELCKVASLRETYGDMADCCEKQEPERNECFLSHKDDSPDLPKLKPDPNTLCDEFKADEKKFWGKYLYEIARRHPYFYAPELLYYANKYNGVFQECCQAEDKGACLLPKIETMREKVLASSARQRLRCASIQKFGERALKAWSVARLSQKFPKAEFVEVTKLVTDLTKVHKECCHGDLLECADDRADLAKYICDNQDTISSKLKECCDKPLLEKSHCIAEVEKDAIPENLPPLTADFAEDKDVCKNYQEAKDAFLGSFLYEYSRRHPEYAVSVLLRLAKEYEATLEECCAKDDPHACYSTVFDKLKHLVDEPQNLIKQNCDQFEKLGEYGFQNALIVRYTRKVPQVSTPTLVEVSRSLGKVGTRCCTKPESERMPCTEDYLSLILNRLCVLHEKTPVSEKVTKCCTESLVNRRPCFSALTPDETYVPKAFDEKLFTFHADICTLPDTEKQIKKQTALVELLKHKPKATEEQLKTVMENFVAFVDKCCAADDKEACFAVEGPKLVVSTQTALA

[2] = probe aXIP binding to arrayed compounds – biochemical, NeuroSMM set, 635/667 nm fluorescence, primary screen (AID 1119); conditions: small-molecule microarray, higher = more signal, called active from +8 up or from −8 down;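 note: probe is the protein aXip251-270 applied at 1 µg/mL to compound-printed slides; binding of probe to printed compounds measured as 667 nm fluorescence plus signal to noise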
[3] = probe aNOTCH3 binding on compound microarray – biochemical, small-molecule microarray, 635/667 nm fluorescence, primary screen (AID 1120); conditions: higher = more signal;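 note: probe is a biotin-tagged antibody raised against NOTCH3 rather than NOTCH3 protein; score merges spot fluorescence near 667 nm with spot signal to noise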
[4] = probe aNOTCH2 binding on compound microarray – biochemical, small-molecule microarray, 635/667 nm fluorescence, primary screen (AID 1121); conditions: higher = more signal;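 note: score merges feature fluorescence read at 667 nm with its signal to noise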
[5] = target: Carbonic anhydrase 2 (Homo sapiens) (UniProt P00918); assay: compounds binding carbonic anhydrase 2 – biochemical, small-molecule microarray, Alexa647-labelled CAII, profiling panel (AID 1122); conditions: CAII-A647 binding fluorescence, higher = more signal
[6] = COS7 lysate on small-molecule microarray, probe aHis, 635 nm (AID 1123); conditions: COS7 cell lysate, fluorescence, higher = more signal;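 note: z-score combines 667nm fluorescence intensity with signal-to-noise per printed compound spot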
[7] = probe aLAP1 signal on lysate-treated microarray – cell lysate, small-molecule microarray, COS7 lysate, primary screen (AID 1124); conditions: probe aLAP1, fluorescence, higher = more signal;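 note: lysate comes from COS7 cells expressing LAP1 and is applied at 0.3 µg/mL; score merges spot fluorescence near 667 nm with signal-to-noise over triplicate slides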
[8] = system: Sam68 (KHDRBS1); assay: compounds binding KHDRBS1 protein – biochemical, small-molecule microarray, 635 nm fluorescence, primary screen (AID 1125); conditions: higher = more signal;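 note: score merges 667 nm channel intensity with signal to noise over triplicate slides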
[9] = system: Chordin-like protein 2 (CHRDL2); assay: compounds binding chordin-like 2 – biochemical, small-molecule microarray, 635 nm fluorescence, primary screen (AID 1126); conditions: fluorescence 635 nm, higher = more signal;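 note: printed compound slides probed with Chrdl2 protein at 4 µg/mL for 1 h at 4 C; score merges 667 nm emission intensity with signal to noise over three replicate slides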
[10] = target: Concanavalin-A (Canavalia ensiformis) (UniProt P02866); assay: compounds binding concanavalin A lectin – biochemical, small-molecule microarray, Alexa647 label, 635 nm, artefact control for SMM control protein annotation, primary screen (AID 1127); conditions: ConA-A647 binding fluorescence, higher = more signal;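 note: z combines 667 nm emission intensity with signal-to-noise across three replicate slides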
Chain of Concanavalin-A (Canavalia ensiformis) (P02866 whole entry, looked up): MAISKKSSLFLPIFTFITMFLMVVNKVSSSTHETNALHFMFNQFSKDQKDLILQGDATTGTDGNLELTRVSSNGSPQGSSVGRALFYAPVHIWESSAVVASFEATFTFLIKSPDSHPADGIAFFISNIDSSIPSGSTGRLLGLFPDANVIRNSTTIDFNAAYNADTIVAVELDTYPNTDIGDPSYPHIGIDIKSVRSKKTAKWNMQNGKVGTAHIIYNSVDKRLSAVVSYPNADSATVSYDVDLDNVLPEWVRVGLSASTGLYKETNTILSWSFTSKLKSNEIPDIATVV

| Structure (SMILES) | composite z-score [1] | composite Z-score [2] | composite z-score [3] | composite z-score [4] | composite z-score [5] | composite z-score [6] | composite z-score [7] | composite z-score [8] | composite z-score [9] | composite z-score [10] |
| --- | --- | --- | --- | --- | --- | --- | --- | --- | --- | --- |
| O=C1O[C@H](c2ccccc2)[C@H](c2ccccc2)N2[C@H]1[C@@H](C(=O)NC[C@H](O)c1ccccc1)[C@]1(C(=O)Nc3ccccc31)[C@H]2c1ccc(O)cc1 | 0.626 | -0.35 (inactive) | -0.0328 | -0.0629 | 0.66 | 1.19 | 0.463 | 0.959 | 1.23 | 1.01 |
| O=C1NC(=O)C2C1C=CC(C(O)c1ccc(I)cc1)N2Nc1ccc(Cl)cc1Cl (stereo not given) | 0.99 | -0.234 (inactive) | 0.387 | 0.127 | 0.404 | 1.61 | 0.943 | 1.22 | -0.776 | 1.09 |
| CC(=O)Nc1cc(Br)ccc1C(=O)NCc1ccccc1 | 0.744 | -0.34 (inactive) | -0.0311 | -0.123 | 0.23 | 1.18 | -0.458 | 0.494 | -0.141 | 0.811 |
| CO[C@H]1O[C@H](CO)[C@@H](OC(=O)Nc2ccccc2-c2ccccc2)[C@H](OC(=O)Nc2ccccc2-c2ccccc2)[C@@H]1OC(=O)Nc1ccccc1-c1ccccc1 | 0.926 | 0.523 (inactive) | 0.0904 | -0.0513 | 0.374 | 2.18 | 0.75 | 1.29 | 0.332 | 1.17 |
| CCCCC(O)C1C=CC2C(=O)N(C)C(=O)C2N1N1CCCCC1 (stereo not given) | 0.843 | 0.257 (inactive) | 0.291 | 0.0675 | 0.821 | 2.45 | 0.536 | 0.952 | 0.372 | 0.0635 |
| CC[C@@H]1C=C(C(=O)O)[C@H](c2ccc(C)cc2)N1S(=O)(=O)c1ccc(C)cc1 | 0.74 | 0.827 (inactive) | 0.0876 | -0.101 | 0.759 | 0.969 | 0.0014 | 1.19 | -0.697 | 0.759 |
| O=C(CS)NCCCCCNC(=O)[C@H]1C[C@H]2C(=O)NCC(=O)N2[C@H]1c1ccc(O)cc1 | -0.366 | 0.161 (inactive) | -0.372 | -0.185 | 0.281 | -0.29 | -0.474 | -1.3 | -0.559 | -0.0836 |
| COc1ccc([Si](C)(C)[C@@H]2[C@@H](CCn3cc(CCO)nn3)O[C@]3(C(=O)N(Cc4cccc(N5C(=O)c6cccc7cccc5c67)c4)c4ccccc43)[C@H]2C)cc1 | 0.695 | 0.478 (inactive) | 0.0351 | -0.14 | 0.224 | 1.01 | 0.222 | 1.29 | -0.0468 | 0.833 |
| COC(=O)[C@@]1(Cc2ccc(F)cc2)[C@H]2c3cc(C(=O)N(C)C)n(Cc4ccc(C)o4)c3C[C@H]2CN1C(=O)c1ccccc1 | -0.373 | 0.444 (inactive) | 1.6 | 0.992 | 0.458 | 3.29 | 1.13 | 0.47 | -0.852 | -1.67 |
| CCCNC(=O)[C@@H]1c2ccccc2C(=O)N(Cc2ccccc2OC)[C@H]1c1ccc(CO)cc1 | 0.735 | -0.228 (inactive) | -0.0573 | -0.0966 | 0.604 | 1.83 | 0.614 | 1.1 | -0.0218 | 0.748 |
| CC1CC/C=C\[C@H]2OC34C=CCN(Cn5nnc6ccccc65)C(=O)[C@H]3N(CCCCCO)C(=O)[C@@H]4C2C(=O)O1 (stereo not given in full) | -1.22 | 0.19 (inactive) | -0.236 | -0.106 | 0.548 | 0.737 | 0.434 | 0.479 | -1.75 | -0.845 |
| O=C(NCCN1CCOCC1)[C@@H]1c2ccccc2C(=O)N(Cc2cc(C(F)(F)F)cc(C(F)(F)F)c2)[C@H]1c1ccc(CO)cc1 | -0.32 | -0.253 (inactive) | -0.292 | -0.101 | 0.699 | 1.61 | 0.501 | 0.687 | -1.67 | 0.412 |
| CCCCCCc1nc(-c2ccc(-c3ccc(Cl)c(Cl)c3)o2)cc2c1[Si](C(C)C)(C(C)C)O[C@H]2c1ccccc1 | 0.108 | 1.35 (inactive) | -0.292 | -0.153 | 0.739 | 0.458 | -0.418 | -0.472 | -0.517 | -0.131 |
| CCCC[C@H]1C[C@@H]1[C@@H]1N(P(=O)(c2ccccc2)c2ccccc2)C[C@@](O)(c2ccccc2)CC12CC2 | 0.951 | 0.863 (inactive) | 0.169 | 0.0525 | 0.374 | 2.28 | 0.473 | 0.944 | -1.95 | 0.499 |
| C=CCOC(=O)[C@H]1[C@@H]2C(=O)O[C@@H](c3ccccc3)[C@@H](c3ccccc3)N2[C@@H](c2ccc(OCCOC(=O)[C@H]3C[C@H]4C(=O)N[C@@H](CCCCN(C)C)C(=O)N4[C@H]3c3cccc(OCCO)c3)cc2)[C@]12C(=O)Nc1ccc(I)cc12 | -0.427 | 0.715 (inactive) | 0.0306 | -0.154 | 0.228 | 0.986 | -0.0143 | 1.3 | 1.39 | 1.12 |
| C=CCN1C(=O)[C@]2(O[C@H](CCO)[C@@H]([Si](C)(C)c3ccc(OC)cc3)[C@@H]2C)c2cc(N(C=O)c3ccccc3)ccc21 | 0.0925 | 0.111 (inactive) | -0.0967 | -0.0315 | 0.561 | 0.225 | 0.398 | 0.518 | -0.0095 | 0.497 |
| COCCOC(=O)N1C(=O)[C@@]2(c3ccccc31)[C@H](C(N)=O)[C@H]1C(=O)O[C@H](c3ccccc3)[C@H](c3ccccc3)N1[C@@H]2c1ccc(O)cc1 | 0.737 | 0.573 (inactive) | -0.162 | -0.104 | 0.54 | 2.37 | 0.325 | 0.371 | -0.169 | 0.237 |
